{
  "source": "PubChem BioAssay (NCI)",
  "note": "Compounds without any hit were thinned out: in the full panel of roughly 83,000, 20% have a hit.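 Assay: single dose, 48 h. Readout: percent growth (0 = no net growth; negative = cell death). Active: <10.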 Activity calls are given as the source filed them.",
  "data": [
    {"system": "SNB-75 CNS", "assay": "NCI-60 one-dose screen, 48 h (100 = growth as untreated, 0 = no growth, -100 = all killed)", "conditions": "10 µM", "method": "Growth inhibition of the SNB-75 human tumor cell line is measured as a screen for anti-cancer activity. Cells are grown in 96 well plates and exposed to the test compound for 48 hours. Compounds are tested at a single concentration, which is 10^-5 M for most compounds. The reported endpoint is percent growth (GI% or GIPRCNT), where numbers from 0 - 100% represent growth inhibition, and numbers from -100% - 0 represent cell death. For example, a value of 40 represents 60% growth inhibition. A value of 0 means no net growth occurred over the course of the experiment. A value of -40 indicates 40% of cells at the beginning of the experiment died by the end of the experiment. A value of -100 means all cells are dead at the end of the experiment.\nNCI-60 Human Tumor Cell Lines Screen was performed using the standard one-dose NCI protocol, which is described in more detail at https://dtp.cancer.gov/discovery_development/nci-60/default.htm.\nCompounds with GIPRCNT values below 10 were considered active. Activity score was based on GIPRCNT using the following formula: […]\nScore is 0 for GIPRCNT values of 100 or above, 50 for GIPRCNT values of 0, and 100 for GIPRCNT values of -100.", "values": [
      {"smiles": "Cc1cccc2c1O/C(=C\\c1ccc([N+](=O)[O-])o1)C2=O", "growth": "65% (inactive)"},
      {"smiles": "O=C(Nc1cccc(-n2cc(-c3ccncc3)c(-c3ccc(O)c(Cl)c3)n2)c1)Nc1ccc(Cl)c(Cl)c1", "growth": "7.7% (active)"},
      {"smiles": "O=C1/C(=C\\c2ccccc2)CN(C(=O)c2ccccc2F)C/C1=C\\c1ccccc1", "growth": "53.5% (inactive)"},
      {"smiles": "O=c1cc(-c2ccccc2)[nH]n1-c1nc2ccccc2[nH]1", "growth": "64.4% (inactive)"},
      {"smiles": "O=C(/C(=C/c1ccccc1)CN1CCCCC1)c1ccccc1", "growth": "30.6% (inactive)"},
      {"smiles": "O=C1/C(=C/c2ccc([N+](=O)[O-])o2)Oc2ccccc21", "growth": "74.7% (inactive)"},
      {"smiles": "O=C1ON=[N+](c2ccc(Cc3ccc([N+]4=NOC(=O)C4CN4CCOCC4)cc3)cc2)C1CN1CCOCC1", "note": "(stereo not given)", "growth": "72.6% (inactive)"},
      {"smiles": "COc1cc(Cl)cc(-c2nn(-c3cccc(NC(=O)c4ccc(Cl)c(Cl)c4)c3)cc2-c2ccncc2)c1", "growth": "50.6% (inactive)"},
      {"smiles": "COc1ccc(/C=C/C(=O)Nc2ccc(-c3nc4ccc(F)cc4s3)cc2)cc1", "growth": "102% (inactive)"},
      {"smiles": "Fc1ccc2nc(-c3nc(-c4ccccc4)n4ccccc34)[nH]c2c1", "growth": "-44.1% (active)"},
      {"smiles": "Fc1cc(C(F)(F)F)ccc1-c1cncnc1NC1CCCCCC1", "growth": "80.3% (inactive)"},
      {"smiles": "O=C(c1cccs1)c1ccccc1Cc1ccccc1", "growth": "94.4% (inactive)"},
      {"smiles": "CN(C)CCN=c1nc2c(c(N)n1-c1ccccc1)c(=S)n(-c1ccccc1)c(=S)n2-c1ccccc1", "growth": "79% (inactive)"},
      {"smiles": "CCC(=O)N1C/C(=C/c2ccc(OC)cc2)C(=O)/C(=C/c2ccc(OC)cc2)C1", "growth": "52.9% (inactive)"},
      {"smiles": "CCCCC/C=C/C(=O)CCc1ccc(O)c(OC)c1", "growth": "63% (inactive)"},
      {"smiles": "O=C(O)c1ccc(Cl)cc1Nc1ccc(F)cc1", "growth": "83.6% (inactive)"},
      {"smiles": "COc1ccc2c(c1)N(CCO)C1=C(C(=O)OC1)C2c1cc(OC)c(OC)c(OC)c1", "note": "(stereo not given)", "growth": "38.3% (inactive)"},
      {"smiles": "CC(=O)N(C)c1ccc(Nc2ccc(Nc3ccc(N(C)C(C)=O)cc3)c3c2C(=O)c2ccccc2C3=O)cc1", "growth": "73.9% (inactive)"},
      {"smiles": "Cc1ccc(C(=O)Nc2cccc(F)c2)cc1NC(=O)C1(c2ncnc3[nH]ccc23)CC1", "growth": "95.8% (inactive)"},
      {"smiles": "COc1ccc(S(=O)(=O)Nc2c(/C=C\\c3cc(OC)c(OC)c(OC)c3)ccc(OC)c2O)cc1", "growth": "31.3% (inactive)"},
      {"smiles": "CN(CCc1ccccn1)c1ccccc1", "growth": "92% (inactive)"},
      {"smiles": "CNc1ncc(-c2ccc(C(F)(F)F)cc2)c(NC2CCCCCC2)n1", "growth": "90.9% (inactive)"},
      {"smiles": "ClCC#CCSc1ncnc2c1ncn2CC#CCCl", "growth": "-57.5% (active)"},
      {"smiles": "O=C(O)CN1C(=O)c2cccc3cccc(c23)C1=O", "growth": "89.4% (inactive)"},
      {"smiles": "O=C(Nc1ccc(CO)cc1)c1ccccc1Nc1ccnc(C(F)(F)F)c1", "growth": "87.8% (inactive)"},
      {"smiles": "CC1=C(N2CCOCC2)C(N2CCOCC2)=C(C)C(=O)C1=O", "growth": "97.4% (inactive)"},
      {"smiles": "Nc1c(C(=O)Nc2cccc(Br)c2)sc2nc3c(cc12)C(O)CCC3", "note": "(stereo not given)", "growth": "31.2% (inactive)"},
      {"smiles": "CCCC#CCN(CC)CC", "growth": "97.1% (inactive)"},
      {"smiles": "COc1ccc(-c2ccc(-c3ccc(C(=N)N)cn3)o2)cc1", "growth": "61.1% (inactive)"},
      {"smiles": "Cn1c(N)c(N=Nc2ccc(S(=O)(=O)Nc3nccs3)cc2)c(=O)n(C)c1=O", "growth": "94.1% (inactive)"},
      {"smiles": "CCN(CCCCCCCCCCN1CC(=O)N(CCCCCCCCCCN(CC)Cc2ccccc2OC)CC1=O)Cc1ccccc1OC", "growth": "-15.7% (active)"},
      {"smiles": "CCN(CC)CCCC(C)Nc1nc(-c2ccc(OC)cc2)nc2cc(Cl)ccc12", "note": "(stereo not given)", "growth": "59.6% (inactive)"},
      {"smiles": "Nc1nccc(Nc2ccccc2)n1", "growth": "90.9% (inactive)"},
      {"smiles": "CCCCC(CCCCCC(CCCC)NCc1ccc2c(c1)OCO2)NCc1ccc2c(c1)OCO2", "note": "(stereo not given)", "growth": "-100% (active)"},
      {"smiles": "O=C1C(=O)c2ccccc2C(O)=C1CCCc1ccc(C2CCCCCC2)cc1", "growth": "49.3% (inactive)"},
      {"smiles": "CCN(CCCCCCN1CC(=O)N(CCCCCCN(CC)Cc2ccccc2OC)CC1=O)Cc1ccccc1OC", "growth": "76.6% (inactive)"},
      {"smiles": "Nc1ccccc1NC(=O)CCCCC(=O)Nc1ccc2c(c1)/C(=C/c1ccc[nH]1)C(=O)N2", "growth": "16.9% (inactive)"},
      {"smiles": "Nc1c(C(=O)Nc2ccccc2)sc2nc3c(cc12)CCCC3", "growth": "20.6% (inactive)"},
      {"smiles": "COc1ccc(OC)c(/C=C/c2nc(SC)n(-c3ccc(Cl)cc3)n2)c1", "growth": "72.1% (inactive)"},
      {"smiles": "COc1ccc(NC2=NC(C)(CO)CS2)cc1", "note": "(stereo not given)", "growth": "83.5% (inactive)"}
    ]}
  ]
}
